Substitutions are numbered along the chain they refer to.

Common to all, as to test: PBM; 200 nM protein, PBS
What all share (settings): dsDNA, one strand shown

Assay [1] concerns the target SHOX (Homo sapiens, UniProt O15266 103-189).
Assay [2] has as its target T1, PAX4 (Homo sapiens, UniProt O43316 9-242, R200K).
T1 sequence: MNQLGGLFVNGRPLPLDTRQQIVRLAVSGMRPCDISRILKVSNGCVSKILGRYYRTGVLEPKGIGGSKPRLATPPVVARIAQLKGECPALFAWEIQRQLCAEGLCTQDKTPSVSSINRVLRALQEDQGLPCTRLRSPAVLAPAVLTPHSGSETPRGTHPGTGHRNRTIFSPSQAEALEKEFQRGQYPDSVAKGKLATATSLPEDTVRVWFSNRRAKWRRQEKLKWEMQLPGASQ

In assay [3] the target is T2, PAX4 (Homo sapiens, UniProt O43316 9-242).
T2 sequence: T1 sequence with K192R

Assay [4] deals with T3, PAX4 (Homo sapiens, UniProt O43316 9-242, R200Q).
T3 sequence: T1 sequence with K192Q

In assay [5] the target is SHOX (Homo sapiens, UniProt O15266 103-189, R173C).
The target of assay [6] is T4, PAX4 (Homo sapiens, UniProt O43316 9-242, F177V).
T4 sequence: T1 sequence with F169V, K192R

Assay [7] deals with T5, PAX4 (Homo sapiens, UniProt O43316 9-242, F177Y).
T5 sequence: T1 sequence with F169Y, K192R

In assay [8] the target is T6, PAX4 (Homo sapiens, UniProt O43316 9-242, R227W).
T6 sequence: T1 sequence with K192R, R219W

For assay [9], the target named is ALX4 (Homo sapiens, UniProt Q9H161 200-286).
Assay [10] deals with ALX4 (Homo sapiens, UniProt Q9H161 200-286, Q225E).
In assay [11] the target is MSX2 (Homo sapiens, UniProt P35548 130-214, R199I).
In assay [12] the target is MSX2 (Homo sapiens, UniProt P35548 130-214).
The target of assay [13] is MSX2 (Homo sapiens, UniProt P35548 130-214, F161Y).
The target of assay [14] is ALX1 (Homo sapiens, UniProt Q15699 118-204, L144V).
Assay [15] has as its target ALX1 (Homo sapiens, UniProt Q15699 118-204, L144R).
In assay [16] the target is ALX1 (Homo sapiens, UniProt Q15699 118-204).
Assay [17] deals with VAX1 (Homo sapiens, UniProt Q5SQQ9 86-172).
The target in assay [18] is VAX1 (Homo sapiens, UniProt Q5SQQ9 86-172, T142I).
Assay [19] addresses VAX1 (Homo sapiens, UniProt Q5SQQ9 86-172, K157R).

SHOX (Homo sapiens, UniProt O15266 103-189, R173C), sequence (O15266 103-189 R173C): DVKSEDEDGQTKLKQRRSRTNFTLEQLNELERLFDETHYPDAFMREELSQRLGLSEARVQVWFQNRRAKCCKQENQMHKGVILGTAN
SHOX (Homo sapiens, UniProt O15266 103-189), sequence (O15266 103-189): as the sequence (O15266 103-189 R173C) above, with C71R counted along it
ALX1 (Homo sapiens, UniProt Q15699 118-204, L144R), sequence (Q15699 118-204 L144R): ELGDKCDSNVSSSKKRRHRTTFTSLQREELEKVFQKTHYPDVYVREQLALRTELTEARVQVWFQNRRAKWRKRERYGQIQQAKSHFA
ALX1 (Homo sapiens, UniProt Q15699 118-204, L144V), sequence (Q15699 118-204 L144V): as the sequence (Q15699 118-204 L144R) above, with R27V counted along it
ALX1 (Homo sapiens, UniProt Q15699 118-204), sequence (Q15699 118-204): as the sequence (Q15699 118-204 L144R) above, with R27L counted along it
ALX4 (Homo sapiens, UniProt Q9H161 200-286), sequence (Q9H161 200-286): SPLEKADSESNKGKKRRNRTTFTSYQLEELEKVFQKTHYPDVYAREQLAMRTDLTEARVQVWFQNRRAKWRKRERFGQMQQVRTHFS
ALX4 (Homo sapiens, UniProt Q9H161 200-286, Q225E), sequence (Q9H161 200-286 Q225E): as the sequence (Q9H161 200-286) above, with Q26E counted along it
VAX1 (Homo sapiens, UniProt Q5SQQ9 86-172), sequence (Q5SQQ9 86-172): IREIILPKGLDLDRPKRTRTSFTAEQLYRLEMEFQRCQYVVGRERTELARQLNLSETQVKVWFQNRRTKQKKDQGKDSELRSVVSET
VAX1 (Homo sapiens, UniProt Q5SQQ9 86-172, K157R), sequence (Q5SQQ9 86-172 K157R): as the sequence (Q5SQQ9 86-172) above, with K72R counted along it
VAX1 (Homo sapiens, UniProt Q5SQQ9 86-172, T142I), sequence (Q5SQQ9 86-172 T142I): as the sequence (Q5SQQ9 86-172) above, with T57I counted along it
MSX2 (Homo sapiens, UniProt P35548 130-214, R199I), sequence (P35548 130-214 R199I): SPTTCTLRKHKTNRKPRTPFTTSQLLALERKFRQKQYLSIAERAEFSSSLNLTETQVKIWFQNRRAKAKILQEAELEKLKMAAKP
MSX2 (Homo sapiens, UniProt P35548 130-214), sequence (P35548 130-214): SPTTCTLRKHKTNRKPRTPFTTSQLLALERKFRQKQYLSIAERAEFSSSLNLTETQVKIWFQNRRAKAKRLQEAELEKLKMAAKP
MSX2 (Homo sapiens, UniProt P35548 130-214, F161Y), sequence (P35548 130-214 F161Y): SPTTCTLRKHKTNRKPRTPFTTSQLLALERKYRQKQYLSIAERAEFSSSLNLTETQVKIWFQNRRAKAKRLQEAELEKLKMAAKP

In the case of CGCCTCCC, the binding signal was 7 upbm affinity estimate (log intensity, higher = more binding, comparable within an allelic series) in the assay with SHOX [1]; 9.2 upbm affinity estimate (log intensity, higher = more binding, comparable within an allelic series) with PAX4 [2]; 9.23 upbm affinity estimate (log intensity, higher = more binding, comparable within an allelic series) with PAX4 [3]; 9.17 upbm affinity estimate (log intensity, higher = more binding, comparable within an allelic series) with PAX4 [4]; 6.98 upbm affinity estimate (log intensity, higher = more binding, comparable within an allelic series) in the assay with SHOX [5]; 9.03 upbm affinity estimate (log intensity, higher = more binding, comparable within an allelic series) with PAX4 [6]. In addition, the binding signal with PAX4 [7] is 9.1 upbm affinity estimate (log intensity, higher = more binding, comparable within an allelic series); with PAX4 [8] it was 9.17 upbm affinity estimate (log intensity, higher = more binding, comparable within an allelic series).
With CCCTCCCG, the binding signal in the assay with SHOX [1] was 6.94 upbm affinity estimate (log intensity, higher = more binding, comparable within an allelic series); with ALX4 [9] it was 8.02 upbm affinity estimate (log intensity, higher = more binding, comparable within an allelic series); in the assay with ALX4 [10] it was 8.18 upbm affinity estimate (log intensity, higher = more binding, comparable within an allelic series); in the assay with SHOX [5] it was 7.03 upbm affinity estimate (log intensity, higher = more binding, comparable within an allelic series).
For AATTAGAG, the binding signal was 11.6 upbm affinity estimate (log intensity, higher = more binding, comparable within an allelic series) in the assay with SHOX [1]; 11.7 upbm affinity estimate (log intensity, higher = more binding, comparable within an allelic series) in the assay with PAX4 [2]; 12.2 upbm affinity estimate (log intensity, higher = more binding, comparable within an allelic series) with PAX4 [3]; 12.1 upbm affinity estimate (log intensity, higher = more binding, comparable within an allelic series) with MSX2 [11]; 12 upbm affinity estimate (log intensity, higher = more binding, comparable within an allelic series) with PAX4 [4]; 9.13 upbm affinity estimate (log intensity, higher = more binding, comparable within an allelic series) with SHOX [5]. Also, the binding signal with PAX4 [6] was 10.4 upbm affinity estimate (log intensity, higher = more binding, comparable within an allelic series); in the assay with MSX2 [12], 13.3 upbm affinity estimate (log intensity, higher = more binding, comparable within an allelic series); in the assay with PAX4 [7], 10.9 upbm affinity estimate (log intensity, higher = more binding, comparable within an allelic series); with MSX2 [13] it was 13.1 upbm affinity estimate (log intensity, higher = more binding, comparable within an allelic series); in the assay with PAX4 [8], 10.8 upbm affinity estimate (log intensity, higher = more binding, comparable within an allelic series).
As for GCAAATTA, the binding signal with SHOX [1] is 11.6 upbm affinity estimate (log intensity, higher = more binding, comparable within an allelic series); in the assay with PAX4 [2] it was 11.6 upbm affinity estimate (log intensity, higher = more binding, comparable within an allelic series); with PAX4 [3], 12.1 upbm affinity estimate (log intensity, higher = more binding, comparable within an allelic series); in the assay with ALX1 [14] it was 11.2 upbm affinity estimate (log intensity, higher = more binding, comparable within an allelic series); in the assay with PAX4 [4] it was 11.9 upbm affinity estimate (log intensity, higher = more binding, comparable within an allelic series); with SHOX [5], 8.89 upbm affinity estimate (log intensity, higher = more binding, comparable within an allelic series). Moreover, the binding signal in the assay with ALX1 [15] is 10.8 upbm affinity estimate (log intensity, higher = more binding, comparable within an allelic series); with PAX4 [6], 10.3 upbm affinity estimate (log intensity, higher = more binding, comparable within an allelic series); with PAX4 [7], 10.8 upbm affinity estimate (log intensity, higher = more binding, comparable within an allelic series); in the assay with PAX4 [8] it was 10.8 upbm affinity estimate (log intensity, higher = more binding, comparable within an allelic series); with ALX1 [16], 12 upbm affinity estimate (log intensity, higher = more binding, comparable within an allelic series).
As for CCACCCGG, the binding signal was 7.19 upbm affinity estimate (log intensity, higher = more binding, comparable within an allelic series) with SHOX [1]; 8.21 upbm affinity estimate (log intensity, higher = more binding, comparable within an allelic series) with ALX4 [9]; 8.29 upbm affinity estimate (log intensity, higher = more binding, comparable within an allelic series) in the assay with ALX4 [10]; 6.62 upbm affinity estimate (log intensity, higher = more binding, comparable within an allelic series) in the assay with ALX1 [14]; 7.17 upbm affinity estimate (log intensity, higher = more binding, comparable within an allelic series) with SHOX [5]; 6.65 upbm affinity estimate (log intensity, higher = more binding, comparable within an allelic series) with ALX1 [15]. The binding signal with VAX1 [17] is 7.3 upbm affinity estimate (log intensity, higher = more binding, comparable within an allelic series); with VAX1 [18], 7 upbm affinity estimate (log intensity, higher = more binding, comparable within an allelic series); in the assay with ALX1 [16], 6.35 upbm affinity estimate (log intensity, higher = more binding, comparable within an allelic series); with VAX1 [19], 7.13 upbm affinity estimate (log intensity, higher = more binding, comparable within an allelic series).

The values above are taken from publication PMC11006913.
